Experimental data published in the supplement of paper PMC6555819.

tested on: PPARg homodimer (NR concentration 180 nM); assay: PBM binding z-score (relative to random genomic background probes); higher = stronger binding; sequences stand for … in GC…GCGATTGACAGCGTAGAATGAAGG
Summary of the method: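 Each nuclear receptor dimer, without ligand, was incubated for 1 h on custom Agilent 4×180K protein-binding microarrays. Binding was detected with antibodies against each partner (one per run), and scanned fluorescence was regression-normalized. The binding z-scores are referenced to random human genomic background probes.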

Sequence | PBM binding z-score
CCTTACGGGACACTGACAGGTTATAGCATTTGGA | -0.0979
AGAACGAGGGCAATGAGTTGAGAGCACGGGTGGC | 0.0206
CCTGCTAGGTCAATGGTCGGCTAAAGCAGCTCGC | 1.3
CCGACTGGGGCTAAGGTTACCATACTCAGTACGA | 0.343
CTTCCAAGGTCAATGCTAGGTCAGTGAAAGCATT | 4.08
CATACTGGGCCAAAGGTCATTGATTCCAATGCTC | 3.77
AGAACGAGGGCACGCTGAGTTGCTAGCAGAGTAG | -0.0627
CCTCGGAGGACCACAGGAGGTCAGAGCTGCCAGA | 1.3
AGTCAAAGTTCAGGACGAGGTTACGTAAAGCACG | 2.73
TCTAGTTGGTCACGGACGTCACACACGACGGGTA | 0.55
TAGCCTAGGTCATTGCGCCAGTATAGTACGCATC | 1.7
TCTTTTAGATCAAGCAGGTTAAGAAAGCCTGAGT | -0.29
CATACAGGGTCAGCTAGGCCACAGTAGGGACGGC | 2.12
GCTAGTTGGTCAGTAAAAGGTCACACGCCGGTCG | 3.94
ACAGACAAGTGAGTGAAGGTAACTCAGCTGGACG | -0.0501
CCTACTGGGCCATTCAGAGGTCTTTGATCATATG | 0.234
CCGACTGGGGTAGAAAGGTTACCATACCATCCGG | 1.69
CCGACTGGGGCATAAGGTTAGCATAAGCCAGCCC | -0.109
CGTCAAAGTTCCACTAAGGTAACGTAAAGCACGC | 0.404
CCGACTGGGGCAGATAGGTTACCATACCATCCGG | 0.00162

Sequence | PBM binding z-score
CATACAGGGTCAGCTAGGCGAGAGTAGGGACGGC | 1.41
GGAACGAGGGCAAGTTGATCGCAGAGTTTGATGG | -0.254
ACAGACAGGTGATGAAGCTAACTCAGGCTATCAT | 0.0494
GCATATAGGTAATACAAGGTAAAAGTCCGATTGT | 0.166
TCTGGGAGGACACGAAAGGTCAGAGCTCGACATC | 2.76
CCGACTGGGGCAAAGTTACCATAACGCACAGCCA | 0.229
AGAATGAGGTTAAGATGAGGGAAACAGAATACAT | 0.984
ATATGTAGATTATCGGGTCATTCAGTTTGCGCAT | 1.63
TCATATTGGTAAAGGTGAAAGTCGAACGATATGA | 1.15
TCTCGGAGCACACGAAGGTCAGAGCTTTCCAGAG | 0.396
CAAACTAGGTCAAGAGATCAAAGTCCGCTTCCCG | 2.15
ATCGAAAGGTCGAGGGTGAGTATACCCACCCGAA | 0.976
CAGCCTAGGTCAGGGCCAGTATTGGAGGAACGTT | 0.568
ATCGAAAGGTCGAAGGTGAGTGTACCCACCCGAA | 1.79
CGAACTAGGTTAAGGACAGTGAATCTCCGCACGC | 1.07
TCATATAGGTAATACAGGTGAAAGCCGGCATCTA | 1.14
CCTGCTAGGTCATCGTCAGCTAATCTACAGTATG | 0.929
TCTTGGAGATCAACAGGAGGTTAAGAAAGATCGA | -0.163
GCGACTGGGGCAAAGCAGGTTACCATAAGGTTGG | -0.306
TAGCCTAGGTCATGGACCAGTATACCACGCGAAC | 1.64
